The panel holds about 79,000 compounds, 15% with a hit somewhere; the sample as a whole holds those more often. A number with no mark means an inactive call. Activity calls are given as the source filed them. Cut-off read from the data, not from the text of the source: active = growth inhibition above about 70%; inactive = the rest.
What was measured:
[1] = NCI Yeast Anticancer Drug Screen. Data for the rad50 strain (AID 155);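 note: 0% = growth of vehicle-only cultures of the same strain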; details: S. cerevisiae rad50 strain growth inhibition; at 50.0 µM; stronger effect = higher value
Summary of the method: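 A DNA repair-deficient yeast mutant serves as the test organism; compound-induced growth inhibition is calculated against vehicle-treated cells.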

[2] = NCI Yeast Anticancer Drug Screen. Data for the mec2-1 strain (AID 157); details: S. cerevisiae mec2-1 strain, at 50.0 µM, stronger effect = higher value
Summary of the method: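 Readout is yeast growth inhibition, normalised to vehicle-treated controls, in the mec2-1 strain exposed to compound.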

[3] = NCI Yeast Anticancer Drug Screen. Data for the sgs1 mgt1 strain (AID 161);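 note: 0% = growth of cultures given vehicle only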; details: S. cerevisiae sgs1 mgt1 strain, at 50.0 µM, stronger effect = higher value
Summary of the method: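 Growth of a repair-deficient yeast mutant was monitored after compound treatment and expressed as inhibition relative to vehicle-treated cultures.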

[4] = NCI Yeast Anticancer Drug Screen. Data for the cln2 rad14 strain (AID 165);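 note: 0% = growth equal to vehicle treated cultures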; details: S. cerevisiae cln2 rad14 strain, at 50.0 µM, stronger effect = higher value
Summary of the method: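 Relative to vehicle controls, growth inhibition of compound-treated cln2 rad14 yeast was recorded.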

[5] = NCI Yeast Anticancer Drug Screen. Data for the bub3 strain (AID 167); details: S. cerevisiae bub3 mutant strain, at 50.0 µM, stronger effect = higher value
Summary of the method: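 Inhibition values come from growth of compound-treated mutant yeast normalised to vehicle-treated controls.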

[6] = NCI Yeast Anticancer Drug Screen. Data for the mlh1 rad18 strain (AID 175); details: S. cerevisiae mlh1 rad18 strain growth inhibition; at 50.0 µM; stronger effect = higher value
Summary of the method: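 Test agents were incubated with a yeast strain of defined genotype (DNA damage repair defect). Inhibition of growth was derived by comparison with vehicle-exposed cultures.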

O=C(CCC(=O)Nc1ccc(Cl)cc1)CC(=O)c1ccc2ccccc2c1
growth inhibition [1]: -51% | growth inhibition [2]: -28.9% | growth inhibition [3]: -13.3% | growth inhibition [4]: 8.4% | growth inhibition [5]: -31.1% | growth inhibition [6]: -29.9%

COc1cc(C(c2cc3c(cc2O)OCO3)n2ccnc2)cc(OC)c1OC (stereo unspecified)
growth inhibition [1]: -15.2% | growth inhibition [2]: 1.6% | growth inhibition [3]: -13.1% | growth inhibition [4]: 8.75% | growth inhibition [5]: 2.9% | growth inhibition [6]: 13.1%

COC(=O)c1ccc(/C=C2\Oc3ccccc3C2=O)cc1
growth inhibition [1]: -54.1% | growth inhibition [2]: -62.2% | growth inhibition [3]: -39% | growth inhibition [4]: -8.5% | growth inhibition [5]: -22.9% | growth inhibition [6]: -44.5%

N#Cc1c2c(c(=O)n3c1[nH]c1ccccc13)CCCC2
growth inhibition [1]: 16.2% | growth inhibition [2]: 5.35% | growth inhibition [3]: 19.8% | growth inhibition [4]: 7.95% | growth inhibition [5]: 18.4% | growth inhibition [6]: 18.5%

Cc1ccccc1NC(=O)CSc1nnc(Cc2ccccc2)o1
growth inhibition [1]: -15.3% | growth inhibition [2]: -20.6% | growth inhibition [3]: -36.8% | growth inhibition [4]: -13.5% | growth inhibition [5]: -33.8% | growth inhibition [6]: -35.5%

CCNCCN(CC)CC
growth inhibition [1]: -12.7% | growth inhibition [2]: -5.75% | growth inhibition [3]: -21.1% | growth inhibition [4]: 6.1% | growth inhibition [5]: 0% | growth inhibition [6]: -17.4%

CCOC(=O)CCC1(C(=O)OCC)CCCC1=O (stereo unspecified)
growth inhibition [1]: -12.9% | growth inhibition [2]: -21.3% | growth inhibition [3]: -27.4% | growth inhibition [4]: -9.7% | growth inhibition [5]: 10.6% | growth inhibition [6]: -19.3%

NC1c2c(Br)sc(N3CCCC3)c2C(=O)C1O (stereo unspecified)
growth inhibition [1]: 8.05% | growth inhibition [2]: -3.5% | growth inhibition [3]: -5.25% | growth inhibition [4]: -5.35% | growth inhibition [5]: -16.4% | growth inhibition [6]: -30.3%

C=CCCC(=O)CC(=O)OCC
growth inhibition [1]: -25.1% | growth inhibition [2]: -22.7% | growth inhibition [3]: -10.7% | growth inhibition [4]: 10.3% | growth inhibition [5]: -8% | growth inhibition [6]: 6.15%

COc1ccc(N2C(=O)C(C)SC23C(=O)Nc2ccccc23)cc1 (stereo unspecified)
growth inhibition [1]: 13.6% | growth inhibition [2]: 20.4% | growth inhibition [3]: 5.75% | growth inhibition [4]: 2.5% | growth inhibition [5]: 4.75% | growth inhibition [6]: 18.8%

C=CCCCCCCCCCCCCCCCCC
growth inhibition [1]: -25.9% | growth inhibition [2]: -24.1% | growth inhibition [3]: -13.3% | growth inhibition [4]: 10.4% | growth inhibition [5]: -16.1% | growth inhibition [6]: -28%

O/N=C1/CCSc2ccccc21
growth inhibition [1]: 21% | growth inhibition [2]: -8.9% | growth inhibition [3]: 17.1% | growth inhibition [4]: 16.2% | growth inhibition [5]: 28.4% | growth inhibition [6]: 8.25%

c1ccc(-c2cnc(-c3ccccc3)cn2)cc1
growth inhibition [1]: 1.3% | growth inhibition [2]: 10.6% | growth inhibition [3]: -6.15% | growth inhibition [4]: 41.6% | growth inhibition [5]: 6.75% | growth inhibition [6]: -15.4%

Cc1ccc(S(=O)(=O)Oc2cccc(Br)c2)cc1
growth inhibition [1]: 8.25% | growth inhibition [2]: -1.25% | growth inhibition [3]: 21.9% | growth inhibition [4]: -17.4% | growth inhibition [5]: -1.1% | growth inhibition [6]: 7.55%

CCCCNc1ncnc2c1cnn2C
growth inhibition [1]: -3.2% | growth inhibition [2]: 18.9% | growth inhibition [3]: -28.2% | growth inhibition [4]: -11.9% | growth inhibition [5]: -7.1% | growth inhibition [6]: -4.3%

C=C1c2nc3ccccc3n2C=C(c2ccc(Cl)cc2)N1c1ccc(OC)cc1
growth inhibition [1]: -3.95% | growth inhibition [2]: 23.4% | growth inhibition [3]: 19.8% | growth inhibition [4]: 11.4% | growth inhibition [5]: 7.7% | growth inhibition [6]: 40.2%

CN1c2ccccc2N(C)C2C1N(C)c1ccccc1N2C (stereo unspecified)
growth inhibition [1]: -38.9% | growth inhibition [2]: -28.4% | growth inhibition [3]: -12.4% | growth inhibition [4]: -1.8% | growth inhibition [5]: -19.9% | growth inhibition [6]: -36.1%

CCCCCCCC(=O)OCC(=O)c1ccc(-c2ccccc2)cc1
growth inhibition [1]: -24.8% | growth inhibition [2]: -1.6% | growth inhibition [3]: 2.85% | growth inhibition [4]: -28.6% | growth inhibition [5]: 11.5% | growth inhibition [6]: 3.1%

CC(C)C(NC(=O)C1CCCN1)P(=O)(O)O (stereo unspecified)
growth inhibition [1]: 10.1% | growth inhibition [2]: 1.7% | growth inhibition [3]: 4.55% | growth inhibition [4]: -10.8% | growth inhibition [5]: 5% | growth inhibition [6]: 5.9%

N#Cc1ccc(/C=C\c2ccc(C#N)cc2)cc1
growth inhibition [1]: -8.2% | growth inhibition [2]: 5.05% | growth inhibition [3]: 4.45% | growth inhibition [4]: 6.05% | growth inhibition [5]: 1.2% | growth inhibition [6]: -11.1%

CCC(COC(=O)C(c1ccccc1)c1ccccc1)NC1CCCCC1 (stereo unspecified)
growth inhibition [1]: 27.4% | growth inhibition [2]: 14.3% | growth inhibition [3]: 44.8% | growth inhibition [4]: 14.8% | growth inhibition [5]: 6.45% | growth inhibition [6]: 27.6%

O=C(O)Cc1ccc([N+](=O)[O-])cc1
growth inhibition [1]: 21.1% | growth inhibition [2]: -11.3% | growth inhibition [3]: 36.1% | growth inhibition [4]: 15.2% | growth inhibition [5]: 12.8% | growth inhibition [6]: 4.75%

COc1ccc(C(C)=O)cc1CO/N=C1\CSCc2ccccc21
growth inhibition [1]: 22.9% | growth inhibition [2]: 12.4% | growth inhibition [3]: 34.5% | growth inhibition [4]: 22.4% | growth inhibition [5]: 48.2% | growth inhibition [6]: 12.2%

NS(=O)(=O)c1cccc([N+](=O)[O-])c1
growth inhibition [1]: 21.1% | growth inhibition [2]: 5% | growth inhibition [3]: 6.7% | growth inhibition [4]: 5.95% | growth inhibition [5]: -2.5% | growth inhibition [6]: -13.1%

N#Cc1cc([N+](=O)[O-])ccc1NC(=O)C(=O)C(C(=O)c1ccc2ccccc2c1)C1OCc2ccccc21 (stereo unspecified)
growth inhibition [1]: 11.1% | growth inhibition [2]: -6.4% | growth inhibition [3]: -2.85% | growth inhibition [4]: 36.1% | growth inhibition [5]: -8.5% | growth inhibition [6]: -9.95%

CCC(C)C(C)O (stereo unspecified)
growth inhibition [1]: -7.05% | growth inhibition [2]: -53% | growth inhibition [3]: 2.9% | growth inhibition [4]: 14.5% | growth inhibition [5]: -12.8% | growth inhibition [6]: 0.1%

O=C(CCNC(=O)OCc1ccccc1)NC(Cc1ccccc1)C(=O)OCc1ccccc1 (stereo unspecified)
growth inhibition [1]: -0.9% | growth inhibition [2]: -14.2% | growth inhibition [3]: 4.55% | growth inhibition [4]: -15.3% | growth inhibition [5]: 2.4% | growth inhibition [6]: 7.65%

C=CCNC(=S)Nc1cccc(O)c1
growth inhibition [1]: -8.05% | growth inhibition [2]: -11.6% | growth inhibition [3]: -11.6% | growth inhibition [4]: -31.8% | growth inhibition [5]: -10.9% | growth inhibition [6]: -2.55%

OCC(O)C(O)C(O)C(O)C(OCc1ccccc1)OCc1ccccc1 (stereo unspecified)
growth inhibition [1]: 11.3% | growth inhibition [2]: 7.55% | growth inhibition [3]: -23.6% | growth inhibition [4]: -12.7% | growth inhibition [5]: 5.1% | growth inhibition [6]: 9.85%

O=C(O)C(c1ccccc1)C1(O)CC2CCC1C2 (stereo unspecified)
growth inhibition [1]: -38% | growth inhibition [2]: -45.5% | growth inhibition [3]: -36.6% | growth inhibition [4]: -10.7% | growth inhibition [5]: -56% | growth inhibition [6]: -54.5%

CC(C)CC(=O)OC1=C(OC(=O)CC(C)C)C(=O)C(OC(=O)CC(C)C)=C(OC(=O)CC(C)C)C1=O
growth inhibition [1]: 36.9% | growth inhibition [2]: 15.3% | growth inhibition [3]: 39.3% | growth inhibition [4]: 29.6% | growth inhibition [5]: 7.9% | growth inhibition [6]: 25.3%

CCCNC(C)=O
growth inhibition [1]: 12.2% | growth inhibition [2]: -26.1% | growth inhibition [3]: -24.9% | growth inhibition [4]: -27.1% | growth inhibition [5]: -8.55% | growth inhibition [6]: -1.25%

Cc1ccc(S(=O)(=O)OC2COC3C2OC2OC(C)(C)OC23)cc1 (stereo unspecified)
growth inhibition [1]: 19.1% | growth inhibition [2]: 11.2% | growth inhibition [3]: 0.2% | growth inhibition [4]: -9.1% | growth inhibition [5]: 7.4% | growth inhibition [6]: 0.35%

Nc1ccc(P(=O)(Nc2ccc3ccccc3c2)Nc2ccc3ccccc3c2)cc1
growth inhibition [1]: 83.2% (active) | growth inhibition [2]: 67.5% | growth inhibition [3]: 89.2% (active) | growth inhibition [4]: 79.9% (active) | growth inhibition [5]: 83.2% (active) | growth inhibition [6]: 91.2% (active)

CC(C)(C)C1CCC(O)(CSc2ccccc2)CC1 (stereo unspecified)
growth inhibition [1]: 6.7% | growth inhibition [2]: 1.45% | growth inhibition [3]: -1.75% | growth inhibition [4]: -1.75% | growth inhibition [5]: -6.7% | growth inhibition [6]: -10.6%

COC(=O)CCCc1ccccc1N
growth inhibition [1]: -5.65% | growth inhibition [2]: -8.8% | growth inhibition [3]: -18.9% | growth inhibition [4]: -35.8% | growth inhibition [5]: 3.1% | growth inhibition [6]: -15.9%

CSC12CC3C(=O)C=C[C@@H](O)[C@@H]3N1C(=O)C1(SC)CC3C(=O)C=C[C@@H](O)[C@@H]3N1C2=O (stereo partly specified)
growth inhibition [1]: 64.3% | growth inhibition [2]: 78.2% (active) | growth inhibition [3]: 85.1% (active) | growth inhibition [4]: 39.8% | growth inhibition [5]: 72.8% (active) | growth inhibition [6]: 65.2%

C[P+](C)(C)c1ccccc1
growth inhibition [1]: -16.6% | growth inhibition [2]: 4% | growth inhibition [3]: 4.95% | growth inhibition [4]: -22.2% | growth inhibition [5]: 3.15% | growth inhibition [6]: -3.7%

CC(=O)OC1CCC2(C)C(=CCC3C2CCC2(C)/C(=N\NS(=O)(=O)c4ccc(C)cc4)CCC32)C1 (stereo unspecified)
growth inhibition [1]: 63.7% | growth inhibition [2]: 28.6% | growth inhibition [3]: 43.3% | growth inhibition [4]: -2.05% | growth inhibition [5]: 40.3% | growth inhibition [6]: 49.5%

CCCCCCCCCCCC[N+]1(C)CCS(=O)CC1 (stereo unspecified)
growth inhibition [1]: 84.7% (active) | growth inhibition [2]: 84.3% (active) | growth inhibition [3]: 80% (active) | growth inhibition [4]: 70.7% (active) | growth inhibition [5]: 63.4% | growth inhibition [6]: 85.3% (active)

O=C(/C=N\O)Nc1ccccc1O
growth inhibition [1]: 2.6% | growth inhibition [2]: 4.3% | growth inhibition [3]: -24.4% | growth inhibition [4]: -11.6% | growth inhibition [5]: -5.15% | growth inhibition [6]: -1.9%

Source: PubChem BioAssay (NCI)
